# Results filed as inconclusive are left out. The source made the active and inactive calls. How the source made its calls: active means hit-call score of the fitted dose curve at least 0.9, where 1 is the maximum; inconclusive means response in the unintended direction; inactive means score below 0.9.
# Molecular target: Estrogen-related receptor gamma (Homo sapiens) (UniProt P62508)
# Experiment: ATG_ERRg_TRANS: Attagene TRANS-FACTORIAL HepG2 Assay for human Estrogen-Related Receptor gamma (ERRg) (AID 2282977);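 further: hits increase reporter signal over DMSO so potencies reflect activators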
# Conditions: HepG2 Attagene TRANS reporter, ERRg transactivation
# Experimental: ATG_TRANS is a cell-based, multiplexed-readout assay that uses HepG2, a human liver cell line, with measurements taken at 24 hours after chemical dosing in a 24-well plate.ATG_ERRg_TRANS is one of 30 assay component(s) measured or calculated from the ATG_TRANS assay. It is designed to make measurements of mRNA induction, a form of inducible reporter, as detected with fluorescence intensity signals by Reverse transcription polymerase chain reaction (RT-PCR) and Capillary electrophoresis technology.Data from the assay component ATG_ERRg_TRANS was analyzed into 1 assay endpoint. This assay endpoint, ATG_ERRg_TRANS, was analyzed in the positive analysis fitting direction relative to DMSO as the negative control and baseline of activity. Using a type of inducible reporter, measures of mRNA for gain-of-signal activity can be used to understand the reporter gene at the transcription factor-level as they relate to the gene ESRRG. Furthermore, this assay endpoint can be referred to as a primary readout, because this assay has produced multiple assay endpoints where this one serves a reporter gene function. To generalize the intended target to other relatable targets, this assay endpoint is annotated to the nuclear receptor intended target family, where the subfamily is steroidal.
# Human liver HepG2 cells are transiently transfected with multiple reporter transcription units (MRTUs) in 6-well plates using FuGene 6 reagent (Roche; 3 ml FuGene/1 mg DNA). The MRTU constructs are regulated by a cis-regulating element (promoter). […] A major difference between the CIS and TRANS system is that in CIS activities of endogenous TFs are measured, whereas the TRANS assay evaluates changes in activities of exogenous, chimeric NR-Gal4 proteins. […] At the end of 24 hour incubation, total RNA was isolated using TriZol reagent (Invitrogen). The isolated RNA is then reverse-transcribed using oligo(dT) primer and Mo-MLV reverse transcriptase (Invitrogen) with DNAse I (Ambion) treatment for 30 min. The one-tenth of the produced cDNA was amplified by PCR using Taq DNA polymerase (Invitrogen) and two reporter sequence-specific primers. The PCR products were fluorescently labeled by primer extension with 6-arboxyfluorescein (6-FAM) 5'-labeled reporter sequence-specific primer (2 min at 95 C, 20 s at 68 C and 10 min at 72 C) and these products were digested with 5U of HpaI (New England Biolabs) for 2h at 37 C. The fragments were purified using Qiaquick PCR columns (Qiagen), analyzed on an ABI 3130xL genetic analyzer (Applied Biosystems) with peak positions identified by using a set of X-rhodamine (ROX)-labeled MapMarker1000 molecular weight standards (BioVentures). The raw capillary electrophoresis data was processed using Attagraph software (Attagene).
# Sequence of Estrogen-related receptor gamma (Homo sapiens) (P62508 whole entry, looked up): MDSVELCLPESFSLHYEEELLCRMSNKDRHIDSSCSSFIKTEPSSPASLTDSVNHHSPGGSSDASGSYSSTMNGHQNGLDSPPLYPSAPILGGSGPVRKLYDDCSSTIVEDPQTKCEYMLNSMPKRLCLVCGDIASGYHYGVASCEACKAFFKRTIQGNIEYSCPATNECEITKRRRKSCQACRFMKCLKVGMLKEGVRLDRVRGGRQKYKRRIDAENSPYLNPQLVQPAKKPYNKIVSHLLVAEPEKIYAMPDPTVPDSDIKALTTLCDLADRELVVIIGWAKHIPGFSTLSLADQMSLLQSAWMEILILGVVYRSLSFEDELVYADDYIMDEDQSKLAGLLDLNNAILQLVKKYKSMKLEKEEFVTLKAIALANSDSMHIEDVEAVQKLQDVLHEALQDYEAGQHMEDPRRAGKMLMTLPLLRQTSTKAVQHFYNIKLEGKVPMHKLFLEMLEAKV
row,Compound,outcome
1,Nc1ccc(Oc2ccc(N)cc2)cc1,inactive
2,Nc1ccc(N=Nc2ccccc2)cc1,inactive
3,Nc1cc(Cl)cc(C(=O)O)c1Cl,inactive
4,CO[C@@H]1[C@H](OC(=O)NC(=O)CCl)CC[C@]2(CO2)[C@H]1[C@@]1(C)O[C@@H]1CC=C(C)C,inactive
5,Cc1ccc(N=C=O)cc1N=C=O,inactive
6,CCC(C)c1ccc(O)cc1 (stereo unspecified),inactive
7,CC(C)(O)c1cnn2c(-c3ccc(F)c(-c4c(F)cccc4C#N)c3)cnc2n1,inactive
8,CCNS(=O)(=O)C(F)(F)C(F)(F)C(F)(F)C(F)(F)C(F)(F)C(F)(F)C(F)(F)C(F)(F)F,inactive
9,O=C(N[C@H](c1ccccc1)[C@@H]1CN2CCC1CC2)c1c(Cl)ccc(C(F)(F)F)c1Cl,inactive
10,CCCCCCCCn1sccc1=O,inactive
11,CN(C)c1ccccc1,inactive
12,Cc1ccc(N)cc1,inactive
13,O=C1CCCO1,inactive
14,CC(C)(C)OOC(C)(C)CCC(C)(C)OOC(C)(C)C,inactive
15,Cc1cccc(N)c1N,inactive
16,Cc1cc(N=Nc2ccccc2C)ccc1N,inactive

# Reference: PubChem BioAssay (EPA / NIEHS)
